Reference: PubChem BioAssay AID1159580 (chemical genetic matrix, 2015)
Screen size: about 5,500 compounds; about 2,000 (36%) were called active. Roughly 18% stayed inconclusive and do not appear here. No stated cut-off is given here; in the data, active means normalized growth mostly below about 0.91 (no sharp cut-off); inconclusive means no clear call, values can overlap the other calls; inactive means mostly above about 0.92. The list shows a part of the results.

Test: chemical genetic growth profiling, strain panel (AID 1159580);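 further: tested at 20 µM; growth read once vehicle control cultures reached saturation at 30 °C; 1 = growth at the plate median or of vehicle wells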
Conditions: growth OD

Measured: normalized growth

CCC(Cc1c(I)cc(I)c(N)c1I)C(=O)O (stereo unspecified)
inactive: S. cerevisiae deletion strains, locus YKL009W, strain mrt4, stronger effect = lower value 0.974 | S. cerevisiae deletion strains, locus YKL068W, stronger effect = lower value 0.986 | S. cerevisiae deletion strains, locus YKL085W, strain MDH1 (second series), stronger effect = lower value 0.982 | S. cerevisiae deletion strains, locus YKL085W, strain MDH1, stronger effect = lower value 0.982 | S. cerevisiae deletion strains, locus YKL160W, strain elf1, stronger effect = lower value 0.961 | S. cerevisiae deletion strains, locus YKL190W, strain CNB1, stronger effect = lower value 1 | S. cerevisiae deletion strains, locus YKR001C, strain vps1, stronger effect = lower value 0.996 | S. cerevisiae deletion strains, locus YKR026C, strain gcn3, stronger effect = lower value 0.946 | S. cerevisiae deletion strains, locus YKR091W, strain srl3, stronger effect = lower value 0.941 | S. cerevisiae deletion strains, locus YLL001W, strain dnm1, stronger effect = lower value 0.977 | S. cerevisiae deletion strains, locus YLL026W, stronger effect = lower value 0.96 | S. cerevisiae deletion strains, locus YLL041C, strain sdh2, stronger effect = lower value 0.954 | S. cerevisiae deletion strains, locus YLR027C, strain aat2, stronger effect = lower value 0.964 | S. cerevisiae deletion strains, locus YLR039C, strain RIC1, stronger effect = lower value 0.933 | S. cerevisiae deletion strains, locus YLR058C, strain SHM2, stronger effect = lower value 1 | S. cerevisiae deletion strains, locus YLR102C, strain apc9, stronger effect = lower value 0.999 | S. cerevisiae deletion strains, locus YLR262C, strain YPT6, stronger effect = lower value 0.936 | S. cerevisiae deletion strains, locus YLR268W, strain sec22, stronger effect = lower value 1 | S. cerevisiae deletion strains, locus YLR330W, strain CHS5, stronger effect = lower value 0.999 | S. cerevisiae deletion strains, locus YLR342W, strain FKS1 (second series), stronger effect = lower value 1 | S. cerevisiae deletion strains, locus YLR342W, strain FKS1, stronger effect = lower value 0.944 | S. cerevisiae deletion strains, locus YLR357W, strain rsc2, stronger effect = lower value 1.02 | S. cerevisiae deletion strains, locus YLR370C, strain arc18, stronger effect = lower value 0.95 | S. cerevisiae deletion strains, locus YLR371W, strain rom2, stronger effect = lower value 1 | S. cerevisiae deletion strains, locus YLR384C, strain iki3, stronger effect = lower value 0.954 | S. cerevisiae deletion strains, locus YLR418C, strain cdc73, stronger effect = lower value 1.02 | S. cerevisiae deletion strains, locus YML016C, strain PPZ1, stronger effect = lower value 0.995 | S. cerevisiae deletion strains, locus YML032C, strain rad52, stronger effect = lower value 1.02 | S. cerevisiae deletion strains, locus YML120C, strain ndi1, stronger effect = lower value 0.95 | S. cerevisiae deletion strains, locus YML124C, strain tub3, stronger effect = lower value 0.992 | S. cerevisiae deletion strains, locus YMR058W, strain fet3, stronger effect = lower value 0.944 | S. cerevisiae deletion strains, locus YMR078C, strain ctf18, stronger effect = lower value 1 | S. cerevisiae deletion strains, locus YMR125W, strain sto1, stronger effect = lower value 0.948 | S. cerevisiae deletion strains, locus YMR129W, stronger effect = lower value 0.932 | S. cerevisiae deletion strains, locus YMR205C, strain PFK2, stronger effect = lower value 0.906 | S. cerevisiae deletion strains, locus YMR223W, strain ubp8, stronger effect = lower value 1.01 | S. cerevisiae deletion strains, locus YMR231W, strain pep5, stronger effect = lower value 0.97 | S. cerevisiae deletion strains, locus YMR263W, strain SAP30, stronger effect = lower value 0.989 | S. cerevisiae deletion strains, locus YMR307W, strain GAS1, stronger effect = lower value 0.963 | S. cerevisiae deletion strains, locus YNL067W, strain RPL9B, stronger effect = lower value 1.01 | S. cerevisiae deletion strains, locus YNL128W, strain TEP1, stronger effect = lower value 1.01 | S. cerevisiae deletion strains, locus YNL153C, strain GIM3, stronger effect = lower value 1.01 | S. cerevisiae deletion strains, locus YNL209W, strain ssb2, stronger effect = lower value 0.966 | S. cerevisiae deletion strains, locus YNL233W, strain BNI4, stronger effect = lower value 1.01 | S. cerevisiae deletion strains, locus YNL248C, strain rpa49, stronger effect = lower value 0.887 | S. cerevisiae deletion strains, locus YNL250W, strain rad50, stronger effect = lower value 0.994 | S. cerevisiae deletion strains, locus YNL271C, strain bni1, stronger effect = lower value 0.979 | S. cerevisiae deletion strains, locus YNL298W, strain CLA4, stronger effect = lower value 0.981 | S. cerevisiae deletion strains, locus YNL307C, strain MCK1, stronger effect = lower value 0.997 | S. cerevisiae deletion strains, locus YNL322C, strain KRE1 (second series), stronger effect = lower value 0.932 | S. cerevisiae deletion strains, locus YNL322C, strain KRE1, stronger effect = lower value 1 | S. cerevisiae deletion strains, locus YNR049C, strain mso1, stronger effect = lower value 0.925 | S. cerevisiae deletion strains, locus YNR052C, strain pop2, stronger effect = lower value 0.998 | S. cerevisiae deletion strains, locus YOL006C, strain TOP1, stronger effect = lower value 1.01 | S. cerevisiae deletion strains, locus YOL012C, strain htz1 1.15 | S. cerevisiae deletion strains, locus YOL147C, strain pex11, stronger effect = lower value 0.999 | S. cerevisiae deletion strains, locus YOR001W, strain rrp6, stronger effect = lower value 1 | S. cerevisiae deletion strains, locus YOR061W, strain CKA2, stronger effect = lower value 0.997 | S. cerevisiae deletion strains, locus YOR069W, strain VPS5, stronger effect = lower value 0.999 | S. cerevisiae deletion strains, locus YOR080W, strain dia2, stronger effect = lower value 0.95 | S. cerevisiae deletion strains, locus YOR083W, strain WHI5, stronger effect = lower value 0.949 | S. cerevisiae deletion strains, locus YOR106W, strain vam3, stronger effect = lower value 0.943 | S. cerevisiae deletion strains, locus YOR136W, strain idh2, stronger effect = lower value 1.02 | S. cerevisiae deletion strains, locus YOR144C, strain elg1, stronger effect = lower value 0.985 | S. cerevisiae deletion strains, locus YOR184W, strain ser1, stronger effect = lower value 1.01 | S. cerevisiae deletion strains, locus YOR265W, strain rbl2, stronger effect = lower value 0.951 | S. cerevisiae deletion strains, locus YOR270C, strain vph1, stronger effect = lower value 0.784 | S. cerevisiae deletion strains, locus YOR290C, strain snf2, stronger effect = lower value 0.92 | S. cerevisiae deletion strains, locus YOR316C, strain cot1, stronger effect = lower value 0.999 | S. cerevisiae deletion strains, locus YPL051W, strain arl3, stronger effect = lower value 0.925 | S. cerevisiae deletion strains, locus YPL055C, strain LGE1, stronger effect = lower value 1.04 | S. cerevisiae deletion strains, locus YPL078C, strain atp4, stronger effect = lower value 0.974 | S. cerevisiae deletion strains, locus YPL106C, strain sse1, stronger effect = lower value 0.951 | S. cerevisiae deletion strains, locus YPL240C, strain hsp82, stronger effect = lower value 0.939 | S. cerevisiae deletion strains, locus YPL241C, strain CIN2, stronger effect = lower value 0.975 | S. cerevisiae deletion strains, locus YPR119W, strain clb2, stronger effect = lower value 0.988 | S. cerevisiae deletion strains, locus YPR141C, strain kar3, stronger effect = lower value 0.988 | S. cerevisiae deletion strains, locus YPR163C, strain tif3, stronger effect = lower value 1.01 | S. cerevisiae deletion strains, locus YPR167C, strain met16, stronger effect = lower value 1 | S. cerevisiae deletion strains, strain wtn01, stronger effect = lower value 1 | S. cerevisiae strains, strain wild type, stronger effect = lower value 0.999
active: S. cerevisiae deletion strains, locus YLR113W, strain HOG1, stronger effect = lower value 0.127 | S. cerevisiae deletion strains, locus YLR221C, strain rsa3, stronger effect = lower value 0.876 | S. cerevisiae deletion strains, locus YLR258W, strain gsy2, stronger effect = lower value 0.909 | S. cerevisiae deletion strains, locus YLR262C, strain YPT6 (second series), stronger effect = lower value 0.698 | S. cerevisiae deletion strains, locus YLR320W, strain mms22, stronger effect = lower value 0.873 | S. cerevisiae deletion strains, locus YNL071W, strain lat1, stronger effect = lower value 0.689 | S. cerevisiae deletion strains, locus YNL183C, strain NPR1, stronger effect = lower value 0.0218 | S. cerevisiae deletion strains, locus YOR070C, strain gyp1, stronger effect = lower value 0.917 | S. cerevisiae deletion strains, locus YOR231W, strain MKK1, stronger effect = lower value 0.113 | S. cerevisiae deletion strains, locus YPL256C, strain CLN2, stronger effect = lower value 0.126
